Only some compounds are listed: those with a hit (about 11% of all), similar ones and a draw of the others.
HP1b binding inh: HP1-beta chromodomain-methylated histone interaction inhibition; AlphaScreen HP1-beta / biotin-H3K9me3 peptide binding; hit rate 0.56% among 390,000; Potency, µM (titrated, usually from 114 µM), usual class: inhibitors; P83916; also: nearly all actives have a fitted effect of over 70% in size
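AlphaScreen: HP1-beta (50 nM) preformed 30 min with biotin-H3(1-18)K9me3 peptide (50 nM) in PBS pH 7.4, 0.01% Tween-20. Compound added for 30 min at RT, then streptavidin donor/nickel chelate acceptor beads (10 ug/mL) for 30 min.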
L3MBTL1 block: L3MBTL1 (human) inhibition. AlphaScreen L3MBTL1–H3K9me1 peptide binding. Potency, µM (highest dose often 57.1 µM), hits mostly inhibitors. hit rate 0.66% among 230,000; also: nearly all actives have a fitted effect of over 60% in size
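Read-out is AlphaScreen signal from streptavidin donor and nickel chelate acceptor beads (10 ug/mL final each) bridging L3MBTL1 (50 nM) and biotinylated K9-monomethylated H3(1-15) peptide (75 nM), after 30 min compound exposure at room temperature.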
JMJD2A Tudor: blocks the human JMJD2A Tudor domain; O75164; AlphaScreen JMJD2A-Tudor / H3K4me3 peptide binding; Potency, µM (top dose mostly 114 µM), most hits filed as inhibitors; hit rate 4.4% among 390,000; AID 504339; also: nearly all actives have a fitted effect of over 50% in size
G9a block: blocks human histone lysine methyltransferase G9a. hit rate 8.8% among 350,000. G9a H3K9 monomethylation, AlphaScreen, 2 h. AID 504332. Potency, µM (titrated, usually from 102 µM), usual class: inhibitors; also: nearly all actives have a fitted effect of over 75% in size
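AlphaScreen detection with an anti-monomethyl H3K9 antibody quantified product after a 2 h room-temperature reaction containing 500 nM biotinylated H3K9 peptide, 20 µM SAM and 20 nM enzyme, which had been preincubated 15 min with compound.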
BAZ2B inh: inhibitors of human BAZ2B bromodomain. Q9UIF8. hit rate 4.4% among 360,000. AlphaScreen BAZ2B-H3K14Ac peptide displacement. Potency, µM (series often up to 114 µM), hits mostly inhibitors; also: nearly all actives have a fitted effect of over 60% in size
Target sequence (Q9UIF8 whole entry, looked up): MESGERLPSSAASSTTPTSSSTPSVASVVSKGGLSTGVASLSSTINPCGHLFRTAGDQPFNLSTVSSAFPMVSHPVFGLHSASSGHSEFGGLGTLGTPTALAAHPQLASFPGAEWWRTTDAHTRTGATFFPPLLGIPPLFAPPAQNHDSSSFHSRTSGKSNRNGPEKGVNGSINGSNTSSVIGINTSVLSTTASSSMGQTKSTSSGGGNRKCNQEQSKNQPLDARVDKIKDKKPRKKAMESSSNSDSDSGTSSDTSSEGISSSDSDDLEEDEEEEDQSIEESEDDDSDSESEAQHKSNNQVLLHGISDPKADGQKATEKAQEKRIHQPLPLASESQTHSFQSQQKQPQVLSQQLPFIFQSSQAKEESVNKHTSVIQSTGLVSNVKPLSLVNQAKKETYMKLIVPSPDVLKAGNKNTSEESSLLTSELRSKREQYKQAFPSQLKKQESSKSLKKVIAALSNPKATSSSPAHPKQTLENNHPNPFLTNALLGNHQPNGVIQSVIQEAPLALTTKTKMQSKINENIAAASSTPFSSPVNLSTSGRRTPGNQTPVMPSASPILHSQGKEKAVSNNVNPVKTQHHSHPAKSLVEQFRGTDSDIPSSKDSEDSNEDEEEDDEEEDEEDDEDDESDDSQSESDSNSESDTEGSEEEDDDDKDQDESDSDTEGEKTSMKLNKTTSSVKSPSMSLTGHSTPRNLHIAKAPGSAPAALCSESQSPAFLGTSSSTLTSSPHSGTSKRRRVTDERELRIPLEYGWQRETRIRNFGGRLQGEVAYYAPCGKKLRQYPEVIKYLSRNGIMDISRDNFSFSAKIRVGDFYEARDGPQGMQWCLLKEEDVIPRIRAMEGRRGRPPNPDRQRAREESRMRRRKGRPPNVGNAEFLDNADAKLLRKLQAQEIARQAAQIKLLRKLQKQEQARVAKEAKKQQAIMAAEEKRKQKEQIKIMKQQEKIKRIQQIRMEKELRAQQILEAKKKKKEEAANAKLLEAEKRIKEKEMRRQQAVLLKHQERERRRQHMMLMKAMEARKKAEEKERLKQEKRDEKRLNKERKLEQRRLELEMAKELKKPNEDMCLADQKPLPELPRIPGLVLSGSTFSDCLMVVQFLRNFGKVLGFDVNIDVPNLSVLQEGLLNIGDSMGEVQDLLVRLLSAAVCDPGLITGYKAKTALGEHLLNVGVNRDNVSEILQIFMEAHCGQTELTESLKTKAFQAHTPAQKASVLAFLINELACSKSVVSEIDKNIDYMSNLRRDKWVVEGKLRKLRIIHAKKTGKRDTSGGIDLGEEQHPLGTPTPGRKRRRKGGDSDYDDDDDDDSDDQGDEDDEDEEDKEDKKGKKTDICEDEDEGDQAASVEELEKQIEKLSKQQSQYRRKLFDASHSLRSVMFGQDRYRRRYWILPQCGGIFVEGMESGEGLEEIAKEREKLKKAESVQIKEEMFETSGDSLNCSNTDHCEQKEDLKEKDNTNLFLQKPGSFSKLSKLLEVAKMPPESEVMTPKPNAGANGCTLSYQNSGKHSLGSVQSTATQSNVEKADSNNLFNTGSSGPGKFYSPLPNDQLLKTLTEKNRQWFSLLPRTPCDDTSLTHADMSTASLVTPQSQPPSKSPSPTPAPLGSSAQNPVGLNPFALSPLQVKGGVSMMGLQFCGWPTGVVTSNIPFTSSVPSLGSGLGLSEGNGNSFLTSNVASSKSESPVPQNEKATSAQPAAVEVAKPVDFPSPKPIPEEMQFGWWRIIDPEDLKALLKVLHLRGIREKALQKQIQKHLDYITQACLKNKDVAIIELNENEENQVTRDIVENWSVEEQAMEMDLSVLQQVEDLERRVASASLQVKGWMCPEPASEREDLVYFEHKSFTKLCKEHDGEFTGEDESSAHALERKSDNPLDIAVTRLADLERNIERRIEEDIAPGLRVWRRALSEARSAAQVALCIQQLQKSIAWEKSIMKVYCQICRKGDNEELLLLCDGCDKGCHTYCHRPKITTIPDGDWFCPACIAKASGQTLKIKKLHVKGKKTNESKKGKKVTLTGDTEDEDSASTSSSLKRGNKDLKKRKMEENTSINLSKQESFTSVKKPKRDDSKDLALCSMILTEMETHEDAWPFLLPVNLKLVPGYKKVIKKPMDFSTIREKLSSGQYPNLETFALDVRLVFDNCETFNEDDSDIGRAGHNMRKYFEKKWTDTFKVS
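Inhibition is scored as reduced AlphaScreen emission. The BAZ2B/b-H3(5-23)K14Ac complex (50 nM each) in PBS pH 7.4, 0.01% Tween-20 meets compound (up to 110 uM) for 30 min at RT before bead addition.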
A number is an active result; [ ] = remark or other dose. Calls follow the shape of the dose curve; as a rule, active = well fitted inhibition curve with a large enough effect; inconclusive = small, poorly fitted or top-dose-only effect; inactive = no such curve, though single readings can be large or run the other way.

How did COc1ccc(C2C(C(=O)/C=C/c3ccco3)=C(O)C(=O)N2CCN2CCOCC2)cc1OC (stereo unspecified) do in these assays?
HP1b binding inh: inactive; JMJD2A Tudor: inactive; G9a block: 50µM

What do the screens show for `C#CCOCCOCCOCCNc1nc(N2CCN(C(=O)C(Cc3cc4ccccc4[nH]3)n3cc(C(N)Cc4ccc(O)cc4)nn3)CC2)nc(N2CCN(C(=O)C(CCC(=O)O)n3cc(C(N)C(C)CC)nn3)CC2)n1` (stereo unspecified)?
HP1b binding inh: inactive; L3MBTL1 block: 25µM; JMJD2A Tudor: 45µM; G9a block: inactive[2.33 µM]; BAZ2B inh: 32µM

Results for O=C(Nc1cc(S(=O)(=O)N2CCOCC2)ccc1N1CCCCC1)c1ccccc1Br ?
HP1b binding inh: inconclusive; L3MBTL1 block: inactive; JMJD2A Tudor: inactive

What do the screens show for `CCCCOc1ccc(C(=O)Nc2ccc3c(c2)CCCN3S(=O)(=O)c2ccc(C)cc2)cc1`?
HP1b binding inh: inactive; JMJD2A Tudor: inactive; G9a block: inactive; BAZ2B inh: inactive

What do the screens show for `O=C1NC(=S)N/C1=C\c1ccc(N2CCOCC2)cc1`?
HP1b binding inh: inactive; L3MBTL1 block: inactive; JMJD2A Tudor: 20µM; G9a block: inconclusive; BAZ2B inh: inactive

How did COc1ccc(N=C2NC(=O)/C(=C/c3ccco3)S2)cc1 do in these assays?
HP1b binding inh: inactive; JMJD2A Tudor: inactive; G9a block: 44.7µM; BAZ2B inh: 39.8µM

What do the screens show for `Cc1cccc(NC(=O)CSc2nnc(C)c(=O)n2N)c1`?
HP1b binding inh: inactive; JMJD2A Tudor: inactive; G9a block: inactive

Results for N#CC1=C(N)NC(SCc2ccccc2)=C(C#N)C12CCCC2 ?
HP1b binding inh: inactive; L3MBTL1 block: inactive; JMJD2A Tudor: inconclusive; G9a block: 79.4µM; BAZ2B inh: inactive

Results for Cc1cc(NC(=O)CSc2ncc(C(=O)O)n2-c2ccc(F)cc2)no1 ?
HP1b binding inh: inactive; L3MBTL1 block: inactive; JMJD2A Tudor: inactive

What do the screens show for `Cc1ccc(C2c3c(oc4ccccc4c3=O)C(=O)N2CCCN2CCOCC2)o1` (stereo unspecified)?
HP1b binding inh: inactive; JMJD2A Tudor: 14.1µM; G9a block: inconclusive; BAZ2B inh: inactive

How did CCOC(=O)c1c(NC(=O)C2CC2)sc2c1CC(C)(C)OC2 do in these assays?
HP1b binding inh: inactive; JMJD2A Tudor: inactive; G9a block: 35.5µM; BAZ2B inh: inactive

Results for CC(C)C[C@@H](CN)NC(=O)c1nc[nH]c1C(=O)N[C@@H](C)C(=O)CNC[C@H](C)NC(=O)c1nc[nH]c1C(=O)N[C@@H](CC(=O)O)C(=O)O ?
HP1b binding inh: inactive; JMJD2A Tudor: 56.2µM

Results for CCN(C(=O)C1CCC(CNS(=O)(=O)c2cccc3nsnc23)CC1)c1ccc(C)c(C)c1 (stereo unspecified) ?
HP1b binding inh: inactive; JMJD2A Tudor: inconclusive; G9a block: inactive; BAZ2B inh: inconclusive

How did S=c1[nH]nc(-c2ccccn2)n1/N=C/c1cccc(Cl)c1 do in these assays?
HP1b binding inh: inactive; JMJD2A Tudor: 20µM; G9a block: 1.6µM; BAZ2B inh: 28µM

What do the screens show for `N#Cc1cc2c([nH]c1=O)CCCC2`?
HP1b binding inh: inactive; JMJD2A Tudor: inactive; G9a block: inactive; BAZ2B inh: inactive

How did Cc1c(Cl)cccc1NS(=O)(=O)c1cc2c(cc1F)NC(=O)CC2 do in these assays?
JMJD2A Tudor: inactive

What do the screens show for `CC(CNC(=O)c1ccc2nc(Cc3ccccc3)oc2c1)c1ccccc1` (stereo unspecified)?
HP1b binding inh: inactive; JMJD2A Tudor: inactive; G9a block: inactive; BAZ2B inh: inactive

What do the screens show for `Cc1ccc(C)c2nc3sc(C(=O)N4CCCc5ccccc54)c(N)c3cc12`?
HP1b binding inh: inactive; L3MBTL1 block: inactive; JMJD2A Tudor: inactive; G9a block: inconclusive; BAZ2B inh: inactive

How did Cc1conc1NC(c1cccs1)c1ccc2cccnc2c1O (stereo unspecified) do in these assays?
L3MBTL1 block: inconclusive; G9a block: inactive[2.33 µM]; BAZ2B inh: 25µM

How did Cc1ccc(Sc2ncccc2[N+](=O)[O-])cc1 do in these assays?
HP1b binding inh: inconclusive; JMJD2A Tudor: 45µM; G9a block: inconclusive; BAZ2B inh: inconclusive

How did CCOc1ccc(C2C(=O)N(C3CCCCCC3)CC(=O)N2CCc2ccccc2)cc1OC (stereo unspecified) do in these assays?
HP1b binding inh: inactive; JMJD2A Tudor: inactive; G9a block: inconclusive; BAZ2B inh: inactive

Results for CN(C)CCOCCOc1ccc(Cl)cc1C(C)(C)C ?
HP1b binding inh: inconclusive; L3MBTL1 block: inactive; JMJD2A Tudor: 3.16µM; G9a block: 8.91µM; BAZ2B inh: 50.1µM

What do the screens show for `Cc1cccc(Nc2ccccc2C(=O)OCC(=O)NCc2ccco2)c1C`?
HP1b binding inh: inactive; L3MBTL1 block: inactive; JMJD2A Tudor: 45µM; G9a block: inactive[0.0925 µM]; BAZ2B inh: 50µM

What do the screens show for `O=c1oc2ccccc2nc1/C=C(O)/C=C\c1ccccc1`?
HP1b binding inh: inactive; L3MBTL1 block: inactive; JMJD2A Tudor: inactive; G9a block: 56µM; BAZ2B inh: inconclusive

How did COc1cccc(CNc2ccccc2O)c1OCc1ccccc1F do in these assays?
HP1b binding inh: 45µM; L3MBTL1 block: inconclusive; JMJD2A Tudor: 45µM; G9a block: 35µM; BAZ2B inh: 32µM

How did O=c1[nH]ncn1-c1ccc(Br)cc1 do in these assays?
HP1b binding inh: inactive; L3MBTL1 block: inactive; JMJD2A Tudor: inactive; G9a block: inconclusive; BAZ2B inh: inactive

What do the screens show for `C[C@@H](Nc1nc(Cl)nc2nc[nH]c12)c1ccccc1`?
HP1b binding inh: inactive; JMJD2A Tudor: inactive

What do the screens show for `NC(=O)[C@@H]1CCOc2c(F)cc([N+](=O)[O-])cc2C(=O)N[C@@H](CO)C(=O)NCC(=O)N1`?
HP1b binding inh: inactive; L3MBTL1 block: inactive; JMJD2A Tudor: inactive; G9a block: inconclusive; BAZ2B inh: inactive

How did CCCn1c(SCC(=O)NCC)nc2sc3c(c2c1=O)CCC3 do in these assays?
HP1b binding inh: inactive; JMJD2A Tudor: inactive; G9a block: inactive; BAZ2B inh: inactive

How did COc1ccc(-c2noc(CSc3nnc(Cc4ccccc4)n3-c3ccc(F)cc3)n2)cc1 do in these assays?
HP1b binding inh: inactive; JMJD2A Tudor: inactive; G9a block: inactive; BAZ2B inh: inactive

Results for O=C(Cc1ccccc1)Nc1cc(-c2nc3cc(Cl)ccc3o2)ccc1Cl ?
HP1b binding inh: inactive; JMJD2A Tudor: inactive; G9a block: inactive; BAZ2B inh: inactive

What do the screens show for `Cc1cccc(OCC(=O)O/N=C(\N)Cc2ccc([N+](=O)[O-])cc2)c1`?
HP1b binding inh: inactive; L3MBTL1 block: inactive; JMJD2A Tudor: inactive; G9a block: 35µM; BAZ2B inh: inactive

Assay outcomes deposited in PubChem by National Center for Advancing Translational Sciences (NCATS).
